From PubChem BioAssay AID1159580 (chemical genetic matrix, 2015)
About 2,000 (36%) of roughly 5,500 compounds were called active. Roughly 18% stayed inconclusive and do not appear here. Rule as the data show it: active = normalized growth mostly below about 0.91 (no sharp cut-off); inconclusive = no clear call, values can overlap the other calls; inactive = mostly above about 0.92. The list shows a part of the results.

Assay: chemical genetic growth profiling, strain panel (AID 1159580);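 also: tested at 20 µM; growth read once vehicle control cultures reached saturation at 30 °C; 1 = growth at the plate median or of vehicle wells; lower values mean less growth of the strain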
Details: S. cerevisiae deletion strains, growth OD

Measured: normalized growth

O=C(O)C1CC(=O)N(Cc2ccccc2Cl)C1 (stereo not drawn)
inactive: locus YAL013W, strain DEP1, stronger effect = lower value 1.01 | locus YBR229C, strain ROT2, stronger effect = lower value 1 | locus YCL061C, strain MRC1, stronger effect = lower value 1.02 | locus YDL101C, strain DUN1, stronger effect = lower value 0.994 | locus YDL134C, strain PPH21, stronger effect = lower value 1.01 | locus YDR150W, strain NUM1, stronger effect = lower value 0.947 | locus YEL061C, strain CIN8, stronger effect = lower value 1.03 | locus YGR078C, strain PAC10, stronger effect = lower value 1.01 | locus YHR030C, strain SLT2, stronger effect = lower value 1.15 | locus YHR087W, strain rtc3, stronger effect = lower value 1.01 | locus YJR043C, strain POL32, stronger effect = lower value 0.966 | locus YJR075W, strain HOC1, stronger effect = lower value 1 | locus YLR039C, strain RIC1, stronger effect = lower value 1.04 | locus YLR058C, strain SHM2 (second series), stronger effect = lower value 1 | locus YLR085C, strain ARP6, stronger effect = lower value 1.04 | locus YLR262C, strain YPT6, stronger effect = lower value 1.01 | locus YML094W, strain GIM5, stronger effect = lower value 1.04 | locus YMR219W, strain ESC1, stronger effect = lower value 1.01 | locus YMR263W, strain SAP30, stronger effect = lower value 1.01 | locus YMR307W, strain GAS1, stronger effect = lower value 1.02 | locus YNL153C, strain GIM3, stronger effect = lower value 0.992 | locus YNL298W, strain CLA4 (second series), stronger effect = lower value 1.07 | locus YNL322C, strain KRE1, stronger effect = lower value 1.01 | locus YNR030W, strain Alg12, stronger effect = lower value 1.03 | locus YOL006C, strain TOP1, stronger effect = lower value 1.08 | locus YPL055C, strain LGE1, stronger effect = lower value 0.931 | locus YPL241C, strain CIN2, stronger effect = lower value 1.11 | locus YPR135W, strain CTF4, stronger effect = lower value 1.06
